Test results taken from PubChem BioAssay AID463173 (ICCB-Longwood Screening Facility, Harvard Medical School, 2010).
Hit rate of the full screen: of about 52,000 compounds, about 1,700 (3.3%) were called active. Shown is part of a subset that was picked to be rich in actives. Unmarked numbers belong to inactive results. Rule as the data show it: active = survival mostly below about 52% (no sharp cut-off); inactive = mostly above about 56%.

test system: Wild type; test: growth inhibition of S. aureus wild type versus tarO mutant, primary screen, teichoic acid synthesis inhibitors, RN4220, OD600 (AID 463173); details: S. aureus RN4220 wild type/DeltatarO growth, OD600, 18 h, active compounds read low, screened at 18.75 µg/mL (by protocol)

SMILES | survival
COc1ccc(-c2nnc3n2N(C(C)=O)C(c2ccc(Cl)c(Cl)c2)=C(C(C)=O)S3)cc1 | -3% (active)
CCOC(=O)Cn1c(=O)n(-c2ccccc2OC)c2nc(-c3cccc(F)c3)nc(C(N)=O)c21 | 57%
O=C(Cn1ncc2c([nH]c3ccccc32)c1=O)NCc1cccc(Cl)c1 | -3% (active)
CCC(=O)N1c2ccccc2C(C)(c2ccccc2)CC1(C)C (stereo unspecified) | -3% (active)
COC(=O)CNC(c1ccccc1)c1cc(Br)ccc1NC(=O)c1ccccc1 (stereo unspecified) | 62%
CCOc1ccc(CC(=O)NCCc2sc3nc(-c4ccc(F)cc4)nn3c2C)cc1 | 71%
CCOc1ccc(CCNC(=O)Cn2nnc(-c3ccccc3)n2)cc1OCC | 98%
COc1cc(Cl)c(NC(=O)CN2C(=O)c3cccnc3Sc3ccccc32)c(OC)c1 | 72%
CN(C)CCCNC(=O)C(=O)NCC(c1ccc2c(c1)OCO2)N1CCOCC1 (stereo unspecified) | 124%
CCN1CCN(CCCNC(=O)c2cc3c(s2)-c2ccccc2OC3)CC1 | 84%
COc1ccc(OCCCCn2c(-c3ccc(Cl)cc3)nc3ccccc3c2=O)cc1 | 38%
Cc1nn(C(C)(C)C)c(OC(=O)c2c(F)cccc2F)c1Sc1ccccc1 | 117%
CCc1ccc(-c2nc(CS(=O)CC(=O)NCc3ccc(F)cc3)c(C)o2)cc1 (stereo unspecified) | 73%
CCOc1ccc(NS(=O)(=O)c2ccc3[nH]cc(C(=O)N4CCCCCC4)c(=O)c3c2)cc1 | 122%
COc1cccc(-c2ccc(-c3noc(-c4ccccc4Br)n3)c(OC)n2)c1 | 37%
Cc1[nH]c2ccccc2c1C1(O)C(=O)N(Cc2ccccc2)c2ccc(Br)cc21 (stereo unspecified) | 14% (active)

SMILES | survival
O=C(CS(=O)(=O)c1cccc2nsnc12)N1CCN(c2ccccc2F)CC1 | 94%
Clc1ccc(-c2nnn3c2nc(NC2CCCCC2)c2ccccc23)cc1 | 57%
Cc1cccc(Nc2nc(-c3ccccc3)c3cc(C)ccc3n2)c1 | 11% (active)
CCCCN(C)CC(O)Cn1cc(/C=C/C(=O)c2ccc(Br)cc2)c2ccccc21 (stereo unspecified) | 15% (active)
CC(=O)Nc1ccc(NC(=O)CSc2nc3ccccc3nc2N2CCCCC2)cc1 | 90%
C=Cc1ccc(Cn2c(=O)n(CC3CCC(C(=O)NC(C)C)CC3)c(=O)c3sccc32)cc1 (stereo unspecified) | 81%
COc1cccc(-n2c(SCC(=O)c3ccc(Cl)cc3)nc3c([nH]c4ccccc43)c2=O)c1 | 45%
O=C(NCc1ccccc1)C(=O)NCC(c1cccnc1)N1CCN(c2ccccc2)CC1 (stereo unspecified) | 82%
COc1ccc(C2c3c(-c4ccccc4O)n[nH]c3C(=O)N2Cc2ccco2)cc1 (stereo unspecified) | 10% (active)
COc1cccc(N2CCN(C(=O)c3c4c(nc5ccccc35)C(=O)N(C3CCCCC3)C4)CC2)c1 | 88%
CCc1ccc(CNC(=O)CCn2nc(C)c3c(C)n(-c4ccccc4)nc3c2=O)cc1 | 65%
COc1ccccc1CCNC(=O)c1ccc2c(c1)c(C)c(C)n2Cc1ccc(Cl)cc1 | 77%
COc1ccccc1N1CCN(CC(=O)N2CCCC2)CC1 | 94%
Nc1ccc2c(c1)ncn2CCO | 115%
CCCCCCc1cc2cc(-c3nnc(-c4cccc(Cl)c4)o3)c(=O)oc2cc1O | 72%
